From PubChem BioAssay AID504599 (National Center for Advancing Translational Sciences (NCATS), 2011)
“And” between values parts separate entries of the source, which are not always exact repeats. Identical values can stand only once. The source made the active and inactive calls. The call rests on the fitted dose curve; in most records, active means well fitted inhibition curve with a large enough effect; inconclusive means small, poorly fitted or top-dose-only effect; inactive means flat fitted curve, though single readings scatter.

Experiment: Quantitative high throughput screen for delayed death inhibitors of the malarial parasite plastid, 96 hour incubation.
Settings: P. falciparum luciferase growth
Source text: NIH Molecular Libraries Probe Production Network [MLPCN] NIH Chemical Genomics Center [NCGC] MLPCN Grant: R21 NS059500 Assay Provider: David Fidock and Eric Ekland, Columbia University The goal of this screen is to discover new antimalarial compounds that act by inhibiting the development of the apicoplast in the malarial parasite Plasmodium falciparum. The biochemical processes that make this organelle essential for erythrocytic stage parasites are not well understood. However, antibiotics, such as azithromycin and tetracycline, which target the apicoplast translational machinery, have a potent antimalarial effect. […] We have developed a cell-based assay that measures parasite growth based on the expression of an integrated copy of a firefly luciferase reporter. To detect small molecules that cause this 'delayed death' phenotype, erythrocytes infected with the luciferase-expressing parasites were incubated with compounds for either one or two generations, corresponding to 48 and 96 hours, respectively. Compounds that inhibit parasite growth in the second generation, but not the first, should be enriched in antimalarials that target the apicoplast. Growth inhibition is detected by a decrease in luciferase activity
Four microliters of culture medium (RPMI 1640 with 0.5% w/v Albumax (GIBCO), 24 mM sodium bicarbonate and 10 ug/mL gentamycin) were dispensed by a Multi-drop Combi into white solid 1536-well plates (Grenier) and 23 nL compound was added by a pin tool. Four microliters of infected erythrocytes (2% hematocrit, 0.1% parasitemia final concentration) in culture medium were dispensed and the plates incubated for 96 hours at 37 C in 5% CO2. Two microliters of luciferase detection reagent was added and luminescence was detected by a ViewLux (PerkinElmer) reader

SMILES | Potency
COCOC[C@H](C)N1C[C@@H](C)[C@H](CN(C)S(=O)(=O)c2ccc(F)cc2)OCCCC[C@H](C)Oc2ccc(NC(=O)Nc3ccccc3)cc2C1=O | 8 nM (active)
C[C@@H]1CCCCO[C@H](CN(C)C(=O)Nc2ccc(F)cc2)[C@H](C)CN([C@@H](C)CO)C(=O)c2cc(NS(=O)(=O)c3ccccc3)ccc2O1 | 113 nM (active)
C[C@@H]1CN([C@@H](C)COC(=O)c2ccccc2)C(=O)c2cc(NC(=O)Nc3ccccc3)ccc2O[C@@H](C)CCCCO[C@H]1CN(C)C(=O)OC(C)(C)C | 356 nM (active)
C[C@@H]1CN([C@@H](C)CO)C(=O)c2cc(NC(=O)Nc3ccccc3)ccc2O[C@@H](C)C/C=C/CO[C@H]1CN(C)S(=O)(=O)c1ccc(F)cc1 | 79.8 nM (active)
C[C@@H]1CN([C@@H](C)CN=[N+]=[N-])C(=O)c2cc(NC(=O)Nc3ccccc3)ccc2O[C@@H](C)CCCCO[C@H]1CN(C)S(=O)(=O)c1ccc(F)cc1 | 3.6 nM (active)
C=CCOC(=O)N(C)C[C@@H]1OCCCC[C@H](C)Oc2ccc(NC(=O)Nc3ccccc3)cc2C(=O)N([C@H](C)COC(=O)c2ccccc2)C[C@H]1C | 504 nM (active)
C[C@@H]1CCCCO[C@@H](CN(C)Cc2ccc(F)cc2)[C@H](C)CN([C@@H](C)CO)C(=O)c2cc(NC(=O)Nc3ccccc3)ccc2O1 | 2830 nM (active)
C=CCOC(=O)N(C)C[C@@H]1OCCCC[C@H](C)Oc2ccc(NC(=O)Nc3ccccc3)cc2C(=O)N([C@@H](C)CO)C[C@H]1C | 252 nM (active)
Cc1noc(C)c1NC(=O)Nc1ccc2c(c1)C(=O)N(C(C)C)C[C@@H](C)[C@H](CN(C)S(=O)(=O)c1ccc(F)cc1)OCCCC[C@H](C)O2 | 44.9 nM (active) and 1.42 µM (active)
C[C@@H]1CN([C@@H](C)CO)C(=O)c2cc(NC(=O)Nc3ccccc3)ccc2O[C@@H](C)CCCCO[C@H]1CN(C)S(=O)(=O)c1cccc(F)c1 | 7.1 nM (active)
C[C@@H]1CN([C@H](C)CO[Si](C)(C)C(C)(C)C)C(=O)c2cc(NC(=O)Nc3ccccc3)ccc2O[C@@H](C)CCCCO[C@H]1CN(C)S(=O)(=O)c1ccc(F)cc1 | 159 nM (active)
C[C@@H]1CN([C@@H](C)CO[Si](C)(C)C(C)(C)C)C(=O)c2cc(NC(=O)Nc3ccccc3)ccc2O[C@@H](C)CCCCO[C@H]1CN(C)S(=O)(=O)c1ccc(F)cc1 | 0.6 nM (active)
C[C@@H]1CN([C@@H](C)CO)C(=O)c2cc(NC(=O)Nc3ccccc3)ccc2O[C@@H](C)C/C=C\CO[C@H]1CN(C)S(=O)(=O)c1ccc(F)cc1 | 252 nM (active)
COc1ccc(COCCN2C[C@@H](C)[C@H](CN(C)S(=O)(=O)c3ccc(F)cc3)OCCCC[C@H](C)Oc3ccc(NC(=O)Nc4ccccc4)cc3C2=O)cc1 | 71.1 nM (active)
C[C@@H]1CN([C@@H](C)CO)C(=O)c2cc(NC(=O)Nc3ccccc3)ccc2O[C@@H](C)CCCCO[C@H]1CN(C)S(=O)(=O)c1ccc(C(F)(F)F)cc1 | 798 nM (active)
C[C@@H]1CN([C@@H](C)CO)C(=O)c2cc(NC(=O)Nc3ccccc3)ccc2O[C@@H](C)CCCCO[C@H]1CN(C)S(=O)(=O)c1cccnc1 | 2830 nM (active)
C[C@@H]1CN(CCO[Si](C)(C)C(C)(C)C)C(=O)c2cc(NC(=O)Nc3ccccc3)ccc2O[C@@H](C)CCCCO[C@H]1CN(C)S(=O)(=O)c1ccc(F)cc1 | 40 nM (active)

SMILES | Potency
C=CCOC(=O)N(C)C[C@H]1OCCCC[C@H](C)Oc2ccc(NC(=O)Nc3ccccc3)cc2C(=O)N([C@@H](C)CO[Si](C)(C)C(C)(C)C)C[C@H]1C | 126 nM (active)
C[C@@H]1CN([C@@H](C)CO)C(=O)c2cc(NC(=O)Nc3ccccc3)ccc2O[C@@H](C)CCCCO[C@H]1CN(C)S(=O)(=O)c1ccccc1F | 449 nM (active)
C[C@@H]1CN([C@@H](C)CO)C(=O)c2cc(Nc3nc4ccccc4o3)ccc2O[C@@H](C)CCCCO[C@H]1CN(C)S(=O)(=O)c1ccc(F)cc1 | 1130 nM (active)
C[C@@H]1CN([C@@H](C)CO)C(=O)c2cc(NC(=O)Nc3ccccc3)ccc2O[C@@H](C)CCCCO[C@H]1CN(C)C(=O)OC(C)(C)C | 711 nM (active)
CC(C)NC(=O)Nc1ccc2c(c1)C(=O)N([C@@H](C)CO)C[C@@H](C)[C@H](CN(C)S(=O)(=O)c1ccc(F)cc1)OCCCC[C@H](C)O2 | 449 nM (active)
CC(C)N1C[C@@H](C)[C@H](CN(C)S(=O)(=O)c2ccc(F)cc2)OCCCC[C@H](C)Oc2ccc(NC(=O)Nc3ccccc3)cc2C1=O | 17.9 nM (active)
Cc1noc(C)c1NC(=O)Nc1ccc2c(c1)C(=O)N([C@@H](C)CO)C[C@@H](C)[C@H](CN(C)S(=O)(=O)c1ccc(F)cc1)OCCCC[C@H](C)O2 | 79.8 nM (active)
C[C@@H]1CN([C@@H](C)COC(=O)C(C)(C)C)C(=O)c2cc(NC(=O)Nc3ccccc3)ccc2O[C@@H](C)CCCCO[C@H]1CN(C)S(=O)(=O)c1ccc(F)cc1 | 5.7 nM (active)
C[C@@H]1CN(C)C(=O)c2cc(NC(=O)Nc3ccccc3)ccc2O[C@@H](C)CCCCO[C@@H]1CN(C)S(=O)(=O)c1ccc(F)cc1 | 1000 nM (active)
C[C@@H]1CN(CCO)C(=O)c2cc(NC(=O)Nc3ccccc3)ccc2O[C@@H](C)CCCCO[C@H]1CN(C)S(=O)(=O)c1ccc(F)cc1 | 179 nM (active)
C[C@@H]1CN([C@@H](C)COC(C)(C)C)C(=O)c2cc(NC(=O)Nc3ccccc3)ccc2O[C@@H](C)CCCCO[C@H]1CN(C)S(=O)(=O)c1ccc(F)cc1 | 0.8 nM (active)
COc1ccc(COC[C@H](C)N2C[C@@H](C)[C@H](CN(C)Cc3ccc(OC)cc3)OCCCC[C@H](C)Oc3ccc(NC(=O)Nc4ccccc4)cc3C2=O)cc1 | 449 nM (active)
C[C@@H]1CN([C@@H](C)COC(=O)c2ccccc2)C(=O)c2cc(NC(=O)Nc3ccccc3)ccc2O[C@@H](C)CCCCO[C@H]1CN(C)S(=O)(=O)c1ccc(F)cc1 | 44.9 nM (active)
COCCOCOC[C@H](C)N1C[C@@H](C)[C@H](CN(C)S(=O)(=O)c2ccc(F)cc2)OCCCC[C@H](C)Oc2ccc(NC(=O)Nc3ccccc3)cc2C1=O | 11.3 nM (active)
C[C@@H]1CN([C@@H](C)CO)C(=O)c2cc(NC(=O)Nc3ccccc3)ccc2O[C@@H](C)CCCCO[C@H]1CN(C)Cc1ccc(C(F)(F)F)cc1 | 711 nM (active)
C[C@@H]1CN([C@@H](C)CO)C(=O)c2cc(N)ccc2O[C@@H](C)CCCCO[C@H]1CN(C)S(=O)(=O)c1ccc(F)cc1 | 63.4 nM (active)
